# Bioassay records as filed in PubChem BioAssay.
# Mtb UGM inh: blocks M. tuberculosis UGM enzyme; P9WIQ1; purified UGM, fluorescence polarization probe displacement; inhibition, % at 10 µM; 320,000 compounds, 0.06% hits; in the data active = inhibition above about 10%, passing the limit was not always enough
# Rv3671c protease: Rv3671c (M. tuberculosis) protease inhibition; 320,000 compounds, 0.048% hits; inhibition, % at 5.96 µM; P9WHR9; AID 2606; in the data active = inhibition above about 38%;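 note: extracellular domain of Rv3671c used as enzyme; 0% = enzyme with DMSO and 100% = no enzyme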
# BH1578 lux ind: induces V. cholerae light production without autoinducers; V. cholerae BH1578 lux reporter, luminescence, 6 h; activation, % at 18.7 µM; 350,000 compounds, 0.16% hits; AID 588436; in the data active = activation mostly above about 9.7%, no sharp cut-off
# RecA splice inh: inhibitors of M. tuberculosis RecA intein splicing; P9WHJ3; 290,000 compounds, 0.75% hits; cell-free RecA intein splicing, fluorescence; inhibition, % (test concentration not listed); AID 2221; in the data active = inhibition above about 30%;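 note: 0% = vehicle wells and 100% = reference inhibitor control wells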
# Target sequence (P9WHJ3 whole entry, looked up, canonical isoform): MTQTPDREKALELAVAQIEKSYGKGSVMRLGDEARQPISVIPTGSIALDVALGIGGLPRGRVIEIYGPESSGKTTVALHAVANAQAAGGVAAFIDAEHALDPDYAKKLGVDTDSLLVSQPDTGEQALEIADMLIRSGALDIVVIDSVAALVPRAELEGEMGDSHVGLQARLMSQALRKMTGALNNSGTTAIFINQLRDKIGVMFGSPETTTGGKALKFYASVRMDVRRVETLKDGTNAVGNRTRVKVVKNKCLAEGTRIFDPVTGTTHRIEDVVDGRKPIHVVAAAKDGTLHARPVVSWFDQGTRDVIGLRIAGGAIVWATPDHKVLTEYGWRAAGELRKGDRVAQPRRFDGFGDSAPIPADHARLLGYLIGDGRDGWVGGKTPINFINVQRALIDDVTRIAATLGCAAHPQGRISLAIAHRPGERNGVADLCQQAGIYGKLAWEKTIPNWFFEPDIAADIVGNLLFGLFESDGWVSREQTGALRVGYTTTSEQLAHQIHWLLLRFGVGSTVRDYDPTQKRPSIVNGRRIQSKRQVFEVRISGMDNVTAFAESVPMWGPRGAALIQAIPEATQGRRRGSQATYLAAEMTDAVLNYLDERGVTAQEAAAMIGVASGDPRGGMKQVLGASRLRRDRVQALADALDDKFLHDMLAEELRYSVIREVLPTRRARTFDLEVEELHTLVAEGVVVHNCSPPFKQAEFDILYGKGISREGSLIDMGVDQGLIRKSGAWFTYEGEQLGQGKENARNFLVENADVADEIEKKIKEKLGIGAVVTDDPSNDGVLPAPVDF
# GDH-TPI counter: counter-screen for M. tuberculosis FBA inhibitors: GDH-TPI coupled enzymes; AID 588335; inhibition, % at 4.8 µM; 360,000 compounds, 1.2% hits; GDH-TPI coupled enzyme counterscreen, NADH absorbance; in the data active = inhibition above about 30%;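 note: 0% = DMSO wells and 100% = wells lacking the enzyme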
# FBA Mtb inh: inhibits M. tuberculosis FBA enzyme | purified M. tuberculosis FBA, fluorescence read-out | inhibition, % at 1 µM | 360,000 compounds, 2.3% hits | P9WQA3; in the data active = inhibition above about 27%;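 note: 0% = vehicle and 100% = reference inhibitor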
# Numbers without * were called inactive; i = inactive; . = no result shown; + = active, no number; ! = not active in a repeat. An excerpt weighted towards active compounds, which were near 4.1% of everything screened.
SMILES,Mtb UGM inh,Rv3671c protease,BH1578 lux ind,RecA splice inh,GDH-TPI counter,FBA Mtb inh
COc1ccc2nc(-c3ccc(Cl)cc3)cc(C(=O)O)c2c1,-0.3,-0.6,-0.3,0.4,13.0,+
c1ccc2nc3c(nc2c1)[nH]c1ccccc13,-0.8,-0.3,-3.2,-2.3,17.6,0.9
Cc1cc(O)c(NC(=S)NC(=O)c2ccc(-c3ccc(Cl)cc3)o2)cc1C,2.7,-3.1,5.3,-3.8,36.8*,6.3
CN(C)/C=N/c1sc2c(c1C#N)CC(C)(C)NC2(C)C,0.2,2.0,-0.1,-1.2,35.8*,-0.4
O=C(O)CN1C(=O)/C(=C\c2ccc(OC(=O)c3ccco3)cc2)SC1=S,-1.2,-1.3,i,30.3*,11.5,-4.0
COCCn1c(=N)c(C(=O)NCCc2ccc(OC)cc2)cc2c(=O)n3cccc(C)c3nc21,-1.2,-0.9,1.1,-1.6,7.8,4.7
C[C@@H]1CN([C@@H](C)CO)C(=O)CCCn2nncc2CO[C@H]1CN(C)C(=O)Cc1ccccc1,.,.,-1.1,.,-2.4,-2.6
Cn1c(NC(=O)c2ccccc2F)c(-c2cccs2)c(=O)c2ccccc21,-0.5,-5.3,-1.3,-1.3,42.9*,0.1
COc1cccc(-c2cc(C(=O)NCC3CCCO3)c3ccccc3n2)c1 (centres undefined),1.1,-2.7,i,3.5,7.8,-5.9
CCC(=O)Nc1nc(C)c(-c2csc(Nc3ccccn3)n2)s1,-0.4,4.1,-0.5,-1.8,40.2*,5.2
CC(=O)c1sc(NC(=O)CS(=O)(=O)c2ccc(F)cc2)nc1C,1.1,-5.7,28.0*,-2.1,19.7,-0.1
COc1ccc(/C=C(\C#N)C(=O)N2CCOCC2)cc1Br,.,2.1,-0.7,-3.9,37.1*,1.5
CCOC(=O)/C(C#N)=C1\C=CN(C)C(C)=N1,2.5,-5.3,i,0.5,41.7*,-0.3
Cc1cc(-c2nc3ccccc3s2)ccc1N,.,.,-5.6,.,37.1*,+
O=C(/C=C/c1ccccc1Cl)Nc1ccc2c(c1)C(=O)NC2=O,0.3,-86.4,.,-1.1,37.0*,12.1
OC(c1ccc(F)c(F)c1)c1nc(-c2cccc(F)c2)cs1 (centres undefined),.,.,-0.4,.,-4.5,-1.2
O=C(Cc1cccc(NC(=O)C2CCN(C(=O)C3CC3)CC2)c1)Nc1cccc(C(=O)N2CCCC2)c1,-1.0,5.6,-0.6,.,3.6,-1.3
COc1cc2ccc(=O)oc2c(O[C@@H]2O[C@H](CO)[C@@H](O)[C@H](O)[C@H]2O)c1O,-0.1,1.7,-0.8,-2.4,1.3,185.1*
COCCn1c(-c2ccc(NC(C)=O)cc2)nc2c1c(=O)[nH]c(=O)n2CC(C)C,1.2,-3.8,-0.3,2.7,1.1,126.1*
Cc1ccc2c(c1)c1nnc(SCC(=O)Nc3ccc(N(C)C)cc3)nc1n2CC(=O)O,-3.3,2.4,i,39.1*,16.3,-1.6
CC(=O)N(C)c1ccc(NC(=O)CCN2C(=O)c3ccccc3C2=O)cc1,1.4,6.2,-0.1,1.8,-12.6,-3.9
CSc1nccc(Oc2cncc(Cl)c2)n1,2.1,-4.2,0.5,0.3,-3.6,-0.3
COc1ccc2c(C)c(C(=O)NCC(C)O)oc2c1OC (centres undefined),-1.3,-3.4,-0.4,-5.2,3.4,138.2*
COc1ccc(CNC(=O)CN2C(=O)NC(C)(c3cccc4ccccc34)C2=O)cc1OC (centres undefined),-0.8,-9.1,-0.3,-0.8,-13.4,-0.2
CC1=NN(c2ccccc2)C(=O)C1(C)C,-0.2,0.4,.,-0.4,17.9,-1.3
SMILES,Mtb UGM inh,Rv3671c protease,BH1578 lux ind,RecA splice inh,GDH-TPI counter,FBA Mtb inh
O=c1[nH]cnc2sc3c(c12)CN(Cc1ccccc1)CC3,-1.9,3.4,-6.2,-9.9,23.0,52.2*
O=C(COC(=O)c1ccc(Cl)cc1)NC1CCCCCC1,-2.6,-11.4,-1.4,.,4.6,-0.1
CCN(CC)Cc1c(O)c(Cl)cc2c(C)cc(=O)oc12,.,.,-0.2,-152.4,10.2,+
Cc1cccc(NC(=O)c2cnc3sccn3c2=O)n1,3.3,-1.7,-0.2,-1.8,32.7*,8.7
O=c1cc(-c2ccc(O)c(-c3c(O)cc(O)c4c(=O)cc(-c5ccc(O)cc5)oc34)c2)oc2cc(O)cc(O)c12,1.4,-41.1,i,5.8,33.5*,-1.2
CN(C)NC1=CC(=[N+]2CCCC2)CC(C)(C)C1,-1.1,10.3,2.4,-0.6,7.4,0.7
O=C(COC(=O)c1ccc(Cl)cc1[N+](=O)[O-])NCc1ccco1,1.2,7.6,-0.6,.,0.4,0.7
Cn1c(=O)c2cc(NC(=O)CCc3cccnc3)ccc2n1Cc1ccc(F)cc1,.,.,0.4,.,8.0,174.6*
COc1ccc2cc3cc(C(=O)Nc4ccc5c(c4)OCCO5)oc3nc2c1,3.1,-6.4,-0.6,-8.9,43.0*,3.7
CC(NC(=O)c1ccc(=O)oc1)c1ccccc1 (centres undefined),2.0,7.7,2.2,-1.8,58.6*,0.2
COc1ccc(-c2ccc(C#N)c(OC)n2)cc1,0.6,5.7,0.3,5.2,17.7,+
COc1ccc(C(=O)OCC(=O)NC2CCCC2)cc1OC,0.2,10.2,-7.7,-1.0,5.2,1.8
O=C(N/N=C/c1cccn1-c1ccccc1)c1ccncc1,0.5,0.3,-0.6,-1.3,15.4,-1.2
CCCCN(C(=O)COC(=O)c1ccc(C=O)cc1)c1c(N)n(CCC)c(=O)[nH]c1=O,-2.5,-2.1,-0.6,.,1.6,0.1
C#CCn1c(=NC(=O)c2cccs2)sc2cccc(OC)c21,3.1,-37.0,1.1,-5.0,30.8*,6.4
CCOc1ccc(Cl)cc1-c1cc(C(=O)Nc2ccc(C(C)C)cc2)[nH]n1,.,.,-0.4,.,-4.6,-2.8
CCCCN(CC)CCCNC(=O)c1cc2c(-c3ccc(OC)c(OC)c3)nn(C)c2s1,0.6,1.6,i,0.0,11.2,2.9
COc1ccc(C(=O)CNC2=NCCC2)cc1,-1.6,4.8,1.3,-1.6,8.5,-1.1
CCCn1c(O)c(N=NC(=O)CNC(=O)c2cccnc2)c2ccccc21,-3.2,1.5,-0.1,1.8,6.3,-3.5
C=CCNC(=O)c1c[nH]c2ccc(S(=O)(=O)N(C)c3ccc(OCC)cc3)cc2c1=O,1.8,-15.4,-0.6,-3.1,4.0,4.9
CCCCn1nc(-c2ccccc2)c2nc3ccccc3nc21,29.2*,-7.5,.,-140.7,.,.
CNC(=O)N(O)C1N(/N=C/c2ccc(SC)cc2)C(=S)SC1(C)C (centres undefined),0.2,-0.3,i,-14.9,35.6*,0.1
N#CC(c1ccc(O)cc1)N1CCOCC1 (centres undefined),1.4,-0.7,i,-1.6,31.2*,-1.5
N=c1c(C(=O)NCC2CCCO2)cc2c(=O)n3ccccc3nc2n1Cc1cccnc1 (centres undefined),2.9,2.2,-1.4,i,15.7,+
Cn1ccc2c(N3CCCCCC3)cc3c(c21)C1CCC3C1 (centres undefined),.,.,.,.,.,-2.8
Cc1cnc(C(=O)OCC(=O)N(Cc2ccccc2)C(C)(C)C)cn1,7.1,1.1,-2.0,.,-1.7,0.8
